The full list was thinned out, with hits kept by preference.
EZH2 inh: blocks human EZH2/PRC2 H3K27 methylation; Q15910; DELFIA TRF, 1 h; inhibition, % at 12.5 µM; 57,000 compounds, 0.35% hits;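 active = mean inhibition of replicates at least 50% and every single replicate also reaching 50%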;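 also: dimethyl H3K27 on biotinylated H3 21-44 peptide detected by antibody; plate controls were median neutral control wells for no effect and median positive control wells for full effect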
* = called active by the depositor.

SMILES	EZH2 inh
O=C(/C=C/c1ccc(O)cc1)O[C@@H]1CC(O)(C(=O)O)C[C@@H](OC(=O)/C=C/c2ccc(O)cc2)C1O (some centres undefined)	76*
O=C1O[C@H](c2ccccc2)[C@H](c2ccccc2)N2[C@H]1[C@@H](C(=O)N1CCCCCCC1)[C@]1(C(=O)Nc3ccc(C#CC4(O)CCCCCC4)cc31)[C@H]2c1ccc(OCCO)cc1	-20
CCC1(C)Cc2c(sc3nc(SCC(=O)Nc4ccc(Cl)cc4)nc(N)c23)CO1 (centres undefined)	-10
C/C(=C\C(=O)O)CCC1C(C)(O)CCC2C(C)(CO)CCCC12C (centres undefined)	65*
CN(C)S(=O)(=O)N(CC(=O)O)c1ccccc1	16
CC(=O)c1cccc(NC(=O)CSc2nc(C)cc(=O)[nH]2)c1	18
Cc1cccc(-c2nnc(SCC(=O)Nc3c(F)cc(F)cc3Br)n2C)c1	6
CSc1nc(N2CCCCC2)c2c(c1C#N)CCCC2	63*
COc1ccc(Br)c(/C=N/NC(=O)c2ccccc2O)c1	27
COc1ccc(/C=N/NC(=O)c2ccc(C(=O)NO)cc2)cc1O	10
C[C@@H]1O[C@@H](OC[C@H]2O[C@@H](Oc3ccc(O)cc3)[C@H](O)[C@@H](OC(=O)c3ccc(O)cc3)[C@@H]2O)[C@H](O)[C@H](O)[C@H]1O	38
O=C(O)c1cccc(CSc2n[nH]c(-c3ccc(Cl)cc3)n2)c1	-22
CCOC(=O)c1c(NC(=O)COc2cccc(Cl)c2)sc(C)c1C	-6
O=c1c(O[C@@H]2OC[C@H](O)[C@H](O)[C@H]2O)c(-c2ccc(O)cc2)oc2cc(O)cc(O)c12	100*
N#Cc1c(-c2ccccc2)nc(SCC(=O)Nc2cccc(C(F)(F)F)c2)[nH]c1=O	39
O=C(O)c1cccc(CSc2nc(-c3ccc(Cl)cc3)cc(C(F)(F)F)n2)c1	50*
O=C(N/N=C/c1ccc(O)cc1O)c1ccccc1O	14
O=C1C[C@@H](c2ccccc2)Oc2cc(O)cc(O)c21	-14
COc1ccc(C(Nc2cccc(C)n2)c2ccc3ccc(C)nc3c2O)c(OC)c1OC (centres undefined)	-11
O=[N+]([O-])c1ccc(OCc2nc(-c3ccncc3)no2)cc1	-9
CC1OC(Oc2cc(O)c3c(=O)cc(-c4ccc(O)cc4)oc3c2C2OC(CO)C(O)C(O)C2O)C(O)C(O)C1O (centres undefined)	2
Cc1ccc(S(=O)(=O)N(C(=O)C2CCCCC2)c2ccc3oc(=O)sc3c2)c(C)c1	54*
O=C(CN1CCOCC1)Nc1ccccc1[N+](=O)[O-]	6
COc1ccc([Si](C)(C)[C@@H]2[C@@H](CCO)O[C@]3(C(=O)N(Cc4ccc(NC(C)=O)cc4)c4ccccc43)[C@H]2C)cc1	20
COc1ccc(/C=N/NC(=O)CCCCC(=O)NO)cc1	-4
SMILES	EZH2 inh
O=C(CCCCCCC(=O)Nc1ccccc1O)N/N=C/c1ccc(O)c(O)c1	-27
CCCCC/C=C\C/C=C\C/C=C\C/C=C\CCCCCC(=O)O	12
Cc1cc(C)nc(SCC(O)COc2ccc(Cl)cc2)n1 (centres undefined)	4
CC(=O)c1cccc(NC(=O)CCN2C(=O)C3CC=C(Cl)CC3C2=O)c1 (centres undefined)	-5
O=C(CCSc1nnc(-c2ccccc2)o1)Nc1ccc(F)cc1	-15
Cc1cc(C)n(CC(O)COc2ccc(C(=O)c3ccc(Cl)cc3)cc2)n1 (centres undefined)	1
COc1ccc(N(C(=O)C2CCCCC2)S(=O)(=O)c2cccc3cccnc23)cc1	8
O=C(O)C(c1ccccc1)N1C(=O)/C(=C/c2ccncc2)SC1=S (centres undefined)	2
O=C(CCCN1C(=O)c2ccccc2C1=O)Nc1cc(Cl)cc(Cl)c1	8
C=CC(C)(O)CC/C=C(\C)C(=O)OCC1CCC2C(C(=O)O)=COC(OC3OC(CO)C(O)C(O)C3O)C12 (centres undefined)	0
NC(=O)C1CCN(CCC(=O)Nc2ccc(F)cc2)CC1	-20
C[C@@H]1O[C@@H](O[C@@H]2[C@@H](O)[C@H](O[C@@H]3[C@@H](O)[C@@H](O)[C@H](O[C@H]4[C@H](OC(=O)[C@]56CCC(C)(C)C[C@H]5C5=CCC7[C@@]8(C)C[C@H](O)[C@H](O[C@@H]9O[C@H](C(=O)O)[C@@H](O)[C@H](O)[C@H]9O)[C@@](C)(CO)C8[C@H](O)C[C@@]7(C)[C@]5(C)C[C@H]6O)O[C@@H](CO)[C@@H]4O)O[C@H]3C)OC[C@H]2O)[C@H](O)[C@H](O)[C@H]1O (some centres undefined)	99*
O=C1O[C@H](c2ccccc2)[C@H](c2ccccc2)N2[C@H]1[C@@H](C(=O)O)[C@]1(C(=O)Nc3ccc(C#CC4(O)CCCCCC4)cc31)[C@H]2c1ccccc1OCCO	60*
O=C(CCCN1C(=O)c2ccccc2C1=O)Nc1ccc(Cl)c(C(F)(F)F)c1	13
C[C@@H]1O[C@@H](O[C@@H]2CC[C@@]3(C)C(CC[C@]4(C)C3CC=C3[C@@H]5CC(C)(C)CC[C@]5(C(=O)O[C@@H]5O[C@H](CO)[C@@H](O)[C@H](O)[C@H]5O)CC[C@]34C)[C@]2(C)CO)[C@H](O)[C@H](O[C@@H]2OC[C@@H](O)[C@H](O)[C@H]2O)[C@H]1O (some centres undefined)	-5
Cc1ccc(NC(=O)CSc2nnc(-c3ccc(Cl)cc3Cl)n2-c2ccccc2)cc1	21
Cc1ccc([N+](=O)[O-])cc1NC(=O)CSc1nnnn1C1CC2CCC1C2 (centres undefined)	0
Cc1ccc(S(=O)(=O)NC(C)C(=O)Nc2ccc(Oc3ccccc3)cc2)cc1 (centres undefined)	18
CC1OC(OCC2OC(Oc3cc(O)c4c(=O)c(-c5ccc(O)cc5)coc4c3)C(O)C(O)C2O)C(O)C(O)C1OC1OC(CO)C(O)C(O)C1O (centres undefined)	64*
C=CC[C@]1(C(=O)N2CCCCC2)N=C(c2ccc(OCCCO)cc2)O[C@H]1c1ccccc1	-6
CCc1ccc(NC(=O)CSc2ncnc3sc4c(c23)CCC(C)C4)cc1 (centres undefined)	8
COC(=O)c1cccc(NC(=O)CSc2n[nH]c(-c3ccc(Cl)cc3)n2)c1	-14
Cc1nn(Cc2ccccc2Cl)c(C)c1NC(=O)C1CC(c2ccc(Cl)cc2)=NO1 (centres undefined)	1
CCc1cc2c(=O)n(-c3ccccc3)c(SCC(=O)Nc3ccc([N+](=O)[O-])cc3)nc2s1	-2
O=c1c(-c2ccc(O)cc2)coc2cc(O)cc(O)c12	13
SMILES	EZH2 inh
Cn1c(SCC(=O)c2ccc([N+](=O)[O-])cc2)nnc1-c1cccnc1	0
O=c1c(O[C@@H]2O[C@H](CO)[C@H](O)[C@H](O)[C@H]2O)c(-c2ccc(O)cc2)oc2cc(O)cc(O)c12	5
C[C@@H]1CN([C@H](C)CO)C(=O)c2cc(C#Cc3ccncc3)cnc2O[C@H]1CN(C)CC1CCOCC1	100*
O=C(NO)c1ccc(C(=O)N/N=C/c2ccc(O)c(O)c2O)cc1	89*
CCCn1c2ccccc2c2nnc(Sc3ccc4nsnc4c3[N+](=O)[O-])nc21	10
O=C(CCS(=O)(=O)c1ccc2ccccc2c1)Nc1ccccc1	-9
COc1ccc(OC)c(S(=O)(=O)N2CCC(C(=O)Nc3ccc(Oc4ccccc4)cc3)CC2)c1	-5
O=C(Nc1cc(Cl)cc(Cl)c1)N1CCC(n2cccc2)CC1	-21
COC(=O)CN(c1cc([N+](=O)[O-])ccc1C)S(C)(=O)=O	-5
COc1ccc(-c2coc3c(OC)c(O)ccc3c2=O)cc1	1

Compound activity deposited in PubChem by Broad Institute.
